Measurements taken from PubChem BioAssay AID1159580 (chemical genetic matrix, 2015).
The whole screen tested about 5,500 compounds, of which about 2,000 (36%) were called active. Not shown: some 18% with an inconclusive outcome. Rule as the data show it: active = normalized growth mostly below about 0.91 (no sharp cut-off); inconclusive = no clear call, values can overlap the other calls; inactive = mostly above about 0.92. The list shows a part of the results.

Test: chemical genetic growth profiling, strain panel (AID 1159580);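 also: tested at 20 µM; growth read once vehicle control cultures reached saturation at 30 °C; 1 = growth at the plate median or of vehicle wells; lower values mean less growth of the strain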
Details: S. cerevisiae deletion strains, growth OD

Measured: normalized growth

COC1CC(OC2CCC3(C)C(CCC4C3CCC3(C)C(C5=CC(=O)OC5)C(OC(C)=O)CC43O)C2)OC(C)C1O (stereo not given)
inactive: locus YAL021C, strain ccr4, stronger effect = lower value 0.998 | locus YAL026C, strain drs2, stronger effect = lower value 1.02 | locus YAL030W, strain snc1, stronger effect = lower value 1.01 | locus YBL061C, strain skt5, stronger effect = lower value 1.02 | locus YBR009C, strain hhf1, stronger effect = lower value 1.02 | locus YBR023C, strain chs3, stronger effect = lower value 1.02 | locus YBR171W, strain sec66, stronger effect = lower value 1.03 | locus YBR231C, strain swc5, stronger effect = lower value 1.02 | locus YBR279W, strain paf1, stronger effect = lower value 1.01 | locus YCL011C, strain gbp2, stronger effect = lower value 1.02 | locus YCL016C, strain dcc1, stronger effect = lower value 1.01 | locus YCL061C, strain MRC1, stronger effect = lower value 1.02 | locus YCL069W, strain vba3, stronger effect = lower value 1.02 | locus YCR088W, strain abp1, stronger effect = lower value 1.02 | locus YDL005C, strain med2, stronger effect = lower value 1.03 | locus YDL040C, strain nat1, stronger effect = lower value 1.01 | locus YDR001C, strain nth1, stronger effect = lower value 1.02 | locus YDR069C, strain doa4, stronger effect = lower value 1.01 | locus YDR137W, strain rgp1, stronger effect = lower value 1 | locus YDR159W, strain sac3, stronger effect = lower value 1.04 | locus YDR195W, strain ref2 1.03 | locus YDR297W, strain sur2, stronger effect = lower value 1.03 | locus YDR334W, strain swr1, stronger effect = lower value 1.03 | locus YDR335W, strain msn5, stronger effect = lower value 1.03 | locus YDR392W, strain spt3, stronger effect = lower value 0.984 | locus YEL003W, strain gim4, stronger effect = lower value 1.02 | locus YEL037C, strain rad23, stronger effect = lower value 1.02 | locus YEL061C, strain CIN8 (second series), stronger effect = lower value 1.02 | locus YER015W, strain faa2, stronger effect = lower value 1.02 | locus YER016W, strain bim1, stronger effect = lower value 1.02 | locus YER111C, strain swi4, stronger effect = lower value 1.03 | locus YER155C, strain BEM2 (second series), stronger effect = lower value 1.03 | locus YFR010W, strain ubp6, stronger effect = lower value 1.03 | locus YGL167C, strain pmr1, stronger effect = lower value 1.02 | locus YGL173C, strain kem1, stronger effect = lower value 1.03 | locus YGL227W, strain vid30, stronger effect = lower value 1.02 | locus YGL240W, strain doc1, stronger effect = lower value 1.01 | locus YGL253W, strain hxk2, stronger effect = lower value 1.03 | locus YHR013C, strain ard1, stronger effect = lower value 1.03 | locus YHR027C, strain rpn1, stronger effect = lower value 1.03 | locus YHR142W, strain chs7, stronger effect = lower value 1.02 | locus YJL092W, strain hpr5, stronger effect = lower value 1.03 | locus YJL095W, strain BCK1 (second series), stronger effect = lower value 1.01 | locus YJL115W, strain asf1, stronger effect = lower value 1.03 | locus YJL129C, strain trk1, stronger effect = lower value 1.02 | locus YJL154C, strain vps35, stronger effect = lower value 1.02 | locus YJL164C, strain tpk1, stronger effect = lower value 1 | locus YJL166W, strain qcr8, stronger effect = lower value 1.03 | locus YJL187C, strain SWE1, stronger effect = lower value 1.01 | locus YKL160W, strain elf1, stronger effect = lower value 1.01 | locus YKR026C, strain gcn3, stronger effect = lower value 1.02 | locus YKR091W, strain srl3, stronger effect = lower value 1.01 | locus YLL001W, strain dnm1, stronger effect = lower value 1.02 | locus YLL026W, stronger effect = lower value 1.02 | locus YLL041C, strain sdh2, stronger effect = lower value 1.02 | locus YLR027C, strain aat2, stronger effect = lower value 1.01 | locus YLR221C, strain rsa3, stronger effect = lower value 1.03 | locus YLR258W, strain gsy2, stronger effect = lower value 1.01 | locus YLR262C, strain YPT6 (second series), stronger effect = lower value 1.04 | locus YLR320W, strain mms22, stronger effect = lower value 1.01 | locus YLR342W, strain FKS1, stronger effect = lower value 1.02 | locus YLR357W, strain rsc2, stronger effect = lower value 1.06 | locus YLR370C, strain arc18, stronger effect = lower value 1.02 | locus YLR384C, strain iki3, stronger effect = lower value 1.02 | locus YML120C, strain ndi1, stronger effect = lower value 1.01 | locus YMR058W, strain fet3, stronger effect = lower value 1.04 | locus YMR125W, strain sto1, stronger effect = lower value 1.02 | locus YMR129W, stronger effect = lower value 1.01 | locus YMR205C, strain PFK2, stronger effect = lower value 1.01 | locus YMR231W, strain pep5, stronger effect = lower value 1.02 | locus YNL071W, strain lat1, stronger effect = lower value 1.02 | locus YNL209W, strain ssb2, stronger effect = lower value 1.01 | locus YNL248C, strain rpa49, stronger effect = lower value 0.939 | locus YNL322C, strain KRE1 (second series), stronger effect = lower value 1.03 | locus YNR049C, strain mso1, stronger effect = lower value 1.01 | locus YOR001W, strain rrp6, stronger effect = lower value 1.02 | locus YOR070C, strain gyp1, stronger effect = lower value 1.03 | locus YOR080W, strain dia2, stronger effect = lower value 1.02 | locus YOR083W, strain WHI5, stronger effect = lower value 1 | locus YOR106W, strain vam3, stronger effect = lower value 1.01 | locus YOR265W, strain rbl2, stronger effect = lower value 1.01 | locus YOR270C, strain vph1, stronger effect = lower value 1.02 | locus YOR290C, strain snf2, stronger effect = lower value 0.986 | locus YPL051W, strain arl3, stronger effect = lower value 1.01 | locus YPL078C, strain atp4, stronger effect = lower value 1.01 | locus YPL106C, strain sse1, stronger effect = lower value 1.01 | locus YPL240C, strain hsp82, stronger effect = lower value 1.02

COC1C(O)C(C)OC(O[C@H]2CC[C@]3(C=O)C4C(CC[C@]3(O)C2)[C@@]2(O)CC[C@H](C3=CC(=O)OC3)[C@@]2(C)C[C@H]4O)C1O (stereo not given in full)
inactive: locus YHR030C, strain SLT2, stronger effect = lower value 1.07 | locus YHR079C, strain IRE1, stronger effect = lower value 1.08 | locus YJL095W, strain BCK1, stronger effect = lower value 1.04 | locus YJR066W, strain TOR1, stronger effect = lower value 0.979 | locus YLR113W, strain HOG1, stronger effect = lower value 0.968 | locus YNL183C, strain NPR1, stronger effect = lower value 0.988 | locus YOR231W, strain MKK1, stronger effect = lower value 1.01 | locus YPL256C, strain CLN2, stronger effect = lower value 1.12
